Test results reported in PubChem BioAssay.
Records with an inconclusive call do not appear. Activity calls are given as the source filed them.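 How the source made its calls, unless noted: active means viability loss from added drug above about 55%, and viability with drug at most 40%, in both replicates (limit read from the data, passing the limit was not always enough); inconclusive means both conditions met in only one replicate; inactive means neither replicate meets both conditions.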

Key:
[1] = Her2 expression decrease, cell viability multiplex – SKBR3 breast tumor cells, AlphaScreen, ATP viability, primary screen (AID 461;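 active means Her2 level under about 52% in both replicate screens, with viability over 70% of control, limit read from the data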;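 on Her2 level: lower value means less Her2 protein in the cells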;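 on viability: percent of carrier control wells set as 100% viability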); conditions: SKBR3 Her2 protein level, 18-24 h, measured here: SKBR3 viability, ATP luminescence, at 10 µM
[2] = target: Receptor tyrosine-protein kinase erbB-2 (Homo sapiens) (UniProt P04626); assay: as above; conditions: 18-24 h, at 10 µM, stronger effect = lower value
Receptor tyrosine-protein kinase erbB-2 (Homo sapiens), sequence (P04626 whole entry, looked up): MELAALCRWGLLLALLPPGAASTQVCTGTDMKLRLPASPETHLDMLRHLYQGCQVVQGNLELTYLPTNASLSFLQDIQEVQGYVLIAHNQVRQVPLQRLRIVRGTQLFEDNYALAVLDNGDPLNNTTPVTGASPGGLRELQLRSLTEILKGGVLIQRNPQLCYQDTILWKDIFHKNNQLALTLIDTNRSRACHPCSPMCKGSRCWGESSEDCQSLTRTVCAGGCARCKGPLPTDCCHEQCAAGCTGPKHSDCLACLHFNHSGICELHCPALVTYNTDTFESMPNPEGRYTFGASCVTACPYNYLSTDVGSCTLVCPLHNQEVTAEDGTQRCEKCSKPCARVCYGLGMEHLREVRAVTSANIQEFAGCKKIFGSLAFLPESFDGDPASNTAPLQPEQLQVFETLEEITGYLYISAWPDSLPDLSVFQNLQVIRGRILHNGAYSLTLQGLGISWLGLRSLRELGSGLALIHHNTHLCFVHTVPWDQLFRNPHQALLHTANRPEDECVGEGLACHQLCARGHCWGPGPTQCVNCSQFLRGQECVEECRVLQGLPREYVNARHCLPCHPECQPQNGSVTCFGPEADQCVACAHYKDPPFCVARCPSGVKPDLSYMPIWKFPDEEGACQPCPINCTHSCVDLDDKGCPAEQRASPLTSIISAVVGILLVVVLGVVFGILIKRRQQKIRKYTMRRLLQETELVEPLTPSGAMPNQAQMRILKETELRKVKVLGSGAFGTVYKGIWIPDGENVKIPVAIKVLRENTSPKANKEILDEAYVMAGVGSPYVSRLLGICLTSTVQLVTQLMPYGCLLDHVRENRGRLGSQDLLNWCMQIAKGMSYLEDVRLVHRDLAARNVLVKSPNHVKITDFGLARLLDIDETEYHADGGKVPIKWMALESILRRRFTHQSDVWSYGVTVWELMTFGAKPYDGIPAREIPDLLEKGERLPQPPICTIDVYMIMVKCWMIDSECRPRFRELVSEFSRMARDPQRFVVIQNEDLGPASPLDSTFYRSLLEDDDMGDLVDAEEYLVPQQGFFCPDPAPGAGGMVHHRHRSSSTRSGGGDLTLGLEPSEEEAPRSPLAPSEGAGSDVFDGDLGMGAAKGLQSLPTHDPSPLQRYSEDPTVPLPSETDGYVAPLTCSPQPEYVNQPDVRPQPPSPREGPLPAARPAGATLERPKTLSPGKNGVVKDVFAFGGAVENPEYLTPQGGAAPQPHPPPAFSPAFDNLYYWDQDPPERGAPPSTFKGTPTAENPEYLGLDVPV

[3] = reduced viability of SK-BR-3 breast cancer cells – cell-based, 24 h, human, pilot screen (AID 572;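 active means viability at or below 10% of carrier control in both of two separate runs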;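 further: compound exposure lasted between 18 and 24 h rather than exactly 24 h; 100% = carrier-treated control wells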); conditions: SK-BR-3 viability, CellTiter-Glo luminescence, at 10 µM, stronger effect = lower value
[4] = HUVEC growth inhibition – cell-based, human, primary screen (AID 575;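 active means viability at or below 30% in both replicate assays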;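 further: 100% = median of untreated cell wells with 0.1% DMSO on each plate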); conditions: HUVEC proliferation, CellTiter-Glo luminescence, 72 h; at 10 µM; stronger effect = lower value
[5] = H69AR cell proliferation blockers – human, duplicate replicates, primary screen (AID 580;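 active means viability at or under a set limit in both replicates, limit being median viability minus 3 SD, cut at about 48% in these data, passing the limit was not always enough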;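 further: 100% = mean luminescence of untreated wells and 0% = no signal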); conditions: H69AR lung tumor cells viability, ATP luminescence, 72 h; at 10 µM; stronger effect = lower value
[6] = MRP1 drug-resistance reversers in H69AR cells – cell-based, doxorubicin co-treatment, pilot screen (AID 601); conditions: CellTiter-Glo, 72 h, at 10 µM; for differential viability (reversal): stronger effect = higher value
[7] = yeast transport mutant growth inhibition pilot in 384-well plates, post-Golgi transport modulator project (AID 636; in the data active means inhibition above about 31%); conditions: absorbance 615 nm, about 18 h, stronger effect = higher value
[8] = growth suppression of yeast trafficking mutant, preliminary HTS, modulators of trafficking downstream of Golgi apparatus project, 1536-format plate, OD 615 nm (AID 637; in the data active means inhibition above about 30%); conditions: yeast transport mutant growth, absorbance 615 nm, 18 h; stronger effect = higher value
[9] = S. cerevisiae growth inhibition in permissive medium (OD615), pilot counter-assay for S. cerevisiae lifespan shortening project, permissive growth control (AID 705;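 active means growth inhibition above 25% in both replicates, a cutoff set 3 SD above the mean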); conditions: OD615, 24 h, at 10 µM, stronger effect = higher value
[10] = S. cerevisiae growth inhibition in restrictive medium, OD615, pilot screen, restrictive growth control, yeast lifespan reduction project (AID 706;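 active means growth inhibition above a set limit, 3 SD over mean compound inhibition, in both replicates, cut at about 43% in these data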;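 further: modified DeaD lifespan yeast strain shifted to restrictive glucose medium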); conditions: OD615, 48 h, at 10 µM, stronger effect = higher value
[11] = doxorubicin toxicity protection in MRP-1 cells – H69AR cells, CellTiter-Glo, duplicate, MRP-1 activator project, pilot screen (AID 807;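 active means viability increase at or above a cutoff of the median across tested compounds plus 3 SD, cut at about 8.5% in these data, passing the limit was not always enough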;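 further: compound pretreatment 18-22 h then 72 h combined with doxorubicin; 0% = doxorubicin alone and 100% = vehicle without doxorubicin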); conditions: H69AR viability with doxorubicin, CellTiter-Glo luminescence; at 10 µM; stronger effect = higher value
[12] = viability of HCT116 without oncogenic beta-catenin – human colon tumor cells, pilot screen (AID 823;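 active means cell viability at or below a set limit in both duplicate runs, the limit being the all-compound median minus 4 SD, cut at about 23% in these data, passing the limit was not always enough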;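 further: 0% = wells killed by 20 µM Hyamine and 100% = untreated DMSO cell wells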); conditions: HCT116 beta-catenin knockout viability, CellTiter-Glo, 60 h; at 10 µM; stronger effect = lower value
[13] = viability of PTEN-null HCT116 cells – cell-based, HCT116 clonal line, CellTiter-Glo, pilot screen (AID 824;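 active means viability at or below 27.92% in each of two runs, the all-compound median minus 4 SD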;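 further: 0% = 20 µM Hyamine control and 100% = vehicle cell control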); conditions: HCT116 PTEN-deleted viability, 60 h, at 10 µM, stronger effect = lower value
[14] = RAM pathway blockade in budding yeast – dse1pr::URA3 reporter, 5-FOA selection, pilot screen (AID 869;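 active means inhibition over a set limit, the all-compound mean plus 3 SD, in both replicate runs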;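 further: 0% = DMSO wells with no growth and 100% = 10 µM 1-NA-PP1 with full growth; RAM network block rescues cells from 5-FOA so hits raise OD615 growth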); conditions: S. cerevisiae dse1pr::URA3 5-FOA growth, OD615, 2 d; at 10 µM; stronger effect = higher value; strain carries analog-sensitive mutant Cbk1 kinase
[15] = RAM signaling pathway blockade in yeast – S. cerevisiae, Pdr1DBD-CYC8 efflux-inhibited sensitized strain, primary screen (AID 1298;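 active means RAM network inhibition above 8.4% in each of two replicates, 3 SD over the compound average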;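 further: 0% = DMSO untreated cells without growth and 100% = 10 µM 1-NA-PP1 full growth; higher means more yeast growth rescued from 5-FOA killing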); conditions: S. cerevisiae cbk1-as DSE1-URA3 strain, 5-FOA growth OD615, 2 d; at 50 µM; stronger effect = higher value
[16] = H69AR cells + 2 uM doxorubicin, measured here: viability with 2 uM doxorubicin, stronger effect = lower value
[17] = H69AR cells, compound alone cytotoxicity

| Structure (SMILES) | viability [1] [%] | Her2 level [2] | viability [3] | viability [4] | viability [5] | differential viability (reversal) ([6]; H69AR cells + 2 uM doxorubicin) | viability [6, 16] [%] | viability [6, 17] [%] | inhibition [7] | inhibition [8] | growth inhibition [9] | growth inhibition [10] | viability increase [11] | viability [12] | viability [13] | inhibition [14] | RAM network inhibition [15] |
| --- | --- | --- | --- | --- | --- | --- | --- | --- | --- | --- | --- | --- | --- | --- | --- | --- | --- |
| CCOC(=O)N1CCN(C(c2ccc(Cl)cc2)c2sc3nc(C)nn3c2O)CC1 (stereo not drawn) | 94 | 89% (inactive) | 94% (inactive) | 87.7% (inactive) | 94.7% (inactive) | -8.7% (inactive) | 103 | 94.7 | -4.67% (inactive) | 0.33% (inactive) | 1.38% (inactive) | 1.06% (inactive) | 0.03% (inactive) | 98.4% (inactive) | 106% (inactive) | 0.72% (inactive) | 6.22% (inactive) |
| c1ccc(N2CCN(Cc3cn4cccnc4n3)CC2)cc1 | 98 | 94% (inactive) | 98% (inactive) | 97.2% (inactive) | 97.6% (inactive) | 3.72% (inactive) | 93.9 | 97.6 | -2% (inactive) | -6.07% (inactive) | -10.3% (inactive) | -6.25% (inactive) | 1.38% (inactive) | 98% (inactive) | 95.1% (inactive) | 0.465% (inactive) | 6.85% (inactive) |
| COC(=O)c1cc(OC)c(OC)cc1NC(=O)c1ccc(Br)o1 | 85.5 | 84% (inactive) | 85.5% (inactive) | 101% (inactive) | 87.6% (inactive) | -5.39% (inactive) | 93 | 87.6 | 0.13% (inactive) | 3% (inactive) | -14.5% (inactive) | -3.21% (inactive) | -0.2% (inactive) | 96% (inactive) | 86.1% (inactive) | 3.2% (inactive) | 4.75% (inactive) |
| CC(=O)NC(CCS(C)(=O)=O)C(=O)Nc1cccc2ccccc12 (stereo not drawn) | 108 | 102% (inactive) | 108% (inactive) | 94% (inactive) | 87.5% (inactive) | -10.2% (inactive) | 97.7 | 87.5 | -1.87% (inactive) | -5.5% (inactive) | -12.6% (inactive) | -14.3% (inactive) | -2.44% (inactive) | 103% (inactive) | 88.3% (inactive) | 1.77% (inactive) | 8.64% (inactive) |
| Cc1ccc(-c2cc3nc4c(c(=O)n3[nH]2)CCCC4)cc1 | 105 | 119% (inactive) | 105% (inactive) | 88.7% (inactive) | 91.9% (inactive) | -1.42% (inactive) | 93.4 | 91.9 | -0.26% (inactive) | -10% (inactive) | -17% (inactive) | -22.5% (inactive) | -0.73% (inactive) | 95.2% (inactive) | 90.4% (inactive) | 2.7% (inactive) | 5.06% (inactive) |
| CCc1nn(CC(=O)NCCCN2CCc3ccccc3C2)c(=O)c2cc3sccc3n12 | 86 | 86.5% (inactive) | 86% (inactive) | 89.1% (inactive) | 77.5% (inactive) | -3.23% (inactive) | 80.8 | 77.5 | -3.46% (inactive) | 1% (inactive) | -2.08% (inactive) | -10.3% (inactive) | -4.54% (inactive) | 78.9% (inactive) | 79.9% (inactive) | 0.58% (inactive) | 1.52% (inactive) |
| CC1CCN(Cc2nc3c(c(=O)n(C)c(=O)n3C)n2Cc2cccc3ccccc23)CC1 | 84 | 86.5% (inactive) | 84% (inactive) | 98% (inactive) | 84.9% (inactive) | -4.26% (inactive) | 89.2 | 84.9 | -4% (inactive) | 3.67% (inactive) | -0.525% (inactive) | 0.35% (inactive) | -1.93% (inactive) | 87% (inactive) | 88.2% (inactive) | 0.115% (inactive) | 7.49% (inactive) |
| O=C(NCc1ccco1)C1CCN(c2ccc(N3CCOCC3)nn2)CC1 | 86.5 | 120% (inactive) | 86.5% (inactive) | 91.4% (inactive) | 83.6% (inactive) | 2.94% (inactive) | 80.6 | 83.6 | -0.53% (inactive) | -0.83% (inactive) | 0.41% (inactive) | 5.46% (inactive) | -3.71% (inactive) | 95.2% (inactive) | 97.3% (inactive) | 0.935% (inactive) | 4.7% (inactive) |
| CCN(CC)CCCNC(=O)c1cn(C)c2ccc(S(=O)(=O)N(C)C)cc2c1=O | 98.5 | 116% (inactive) | 98.5% (inactive) | 99.2% (inactive) | 99.4% (inactive) | 2.72% (inactive) | 96.7 | 99.4 | -0.26% (inactive) | 1.5% (inactive) | -1.33% (inactive) | 8.49% (inactive) | -0.44% (inactive) | 101% (inactive) | 98.5% (inactive) | 2.21% (inactive) | 1.85% (inactive) |
| COc1cccc(C2C(C(N)=O)=C(C)Nc3nc(-c4ccccc4Cl)nn32)c1 (stereo not drawn) | 79.5 | 92.5% (inactive) | 79.5% (inactive) | 69.3% (inactive) | 92.1% (inactive) | 15.7% (inactive) | 76.4 | 92.1 | -5.33% (inactive) | -2.83% (inactive) | -0.045% (inactive) | -2.87% (inactive) | -2.66% (inactive) | 67.2% (inactive) | 72.2% (inactive) | -0.135% (inactive) | 2.34% (inactive) |
| COC(=O)NCC(c1cccnc1)N1CCOCC1 (stereo not drawn) | 97 | 95.5% (inactive) | 97% (inactive) | 103% (inactive) | 95.7% (inactive) | 2.39% (inactive) | 93.3 | 95.7 | -0.64% (inactive) | -4.83% (inactive) | -1.88% (inactive) | -7.24% (inactive) | 0.99% (inactive) | 102% (inactive) | 99.6% (inactive) | 0.015% (inactive) | -0.26% (inactive) |
| O=C(O)C1CC(=O)N(CCOc2ccccc2)C1 (stereo not drawn) | 105 | 126% (inactive) | 105% (inactive) | 111% (inactive) | 93.9% (inactive) | -3.07% (inactive) | 97 | 93.9 | -3.51% (inactive) | -2.62% (inactive) | 2.4% (inactive) | 3.82% (inactive) | 0.57% (inactive) | 102% (inactive) | 100% (inactive) | 0.69% (inactive) | 1.17% (inactive) |
| c1ccn2c(SCc3ccc4c(c3)OCCO4)nnc2c1 | 108 | 108% (inactive) | 108% (inactive) | 93.8% (inactive) | 92.1% (inactive) | 0.37% (inactive) | 91.7 | 92.1 | -3.47% (inactive) | 1.67% (inactive) | 6.86% (inactive) | 12.2% (inactive) | -0.85% (inactive) | 96.6% (inactive) | 99.2% (inactive) | 0.305% (inactive) | 5.34% (inactive) |
| Cc1nn(-c2ccc(F)cc2)c2c1cc(C#N)c1nc3ccccc3n12 | 102 | 81% (inactive) | 102% (inactive) | 56.2% (inactive) | 86.3% (inactive) | 5.42% (inactive) | 80.9 | 86.3 | -2.89% (inactive) | -2.67% (inactive) | 1.38% (inactive) | 8.66% (inactive) | -1.92% (inactive) | 95.9% (inactive) | 93.5% (inactive) | 0.36% (inactive) | 6.61% (inactive) |
| COc1ccc(-c2nc(CSCC(=O)N3CCc4ccccc4C3)c(C)o2)cc1OC | 88.5 | 69.5% (inactive) | 88.5% (inactive) | 93.8% (inactive) | 92.6% (inactive) | 0.215% (inactive) | 92.4 | 92.6 | -0.38% (inactive) | -0.5% (inactive) | 13.3% (inactive) | 33.4% (inactive) | -3.15% (inactive) | 93.9% (inactive) | 89.8% (inactive) | -0.395% (inactive) | 3.92% (inactive) |
| COc1ccc(N2CCN(C(=O)C(C)(C)Oc3ccc(Cl)cc3)CC2)cc1 | 85 | 91.5% (inactive) | 85% (inactive) | 76.9% (inactive) | 68.4% (inactive) | -10.2% (inactive) | 78.6 | 68.4 | -1.07% (inactive) | -2.83% (inactive) | -6.29% (inactive) | 5.29% (inactive) | -4.56% (inactive) | 74.4% (inactive) | 71.7% (inactive) | 1.45% (inactive) | 9.33% (inactive) |
| COc1ccc(OCCSc2nc3ccccc3n2CC(=O)O)cc1 | 92.5 | 108% (inactive) | 92.5% (inactive) | 85.4% (inactive) | 97.8% (inactive) | 2.5% (inactive) | 95.3 | 97.8 | -3.21% (inactive) | -2% (inactive) | -2.19% (inactive) | -5.21% (inactive) | -0.98% (inactive) | 99.6% (inactive) | 94.8% (inactive) | 0.61% (inactive) | 4.44% (inactive) |
| O=C(NCc1ccc2c(c1)OCO2)C1CCC(CNc2c(N3CCCCC3)c(=O)c2=O)CC1 (stereo not drawn) | 92.5 | 106% (inactive) | 92.5% (inactive) | 94% (inactive) | 98.9% (inactive) | 7% (inactive) | 91.9 | 98.9 | 0.64% (inactive) | -2.17% (inactive) | -2.47% (inactive) | 4.78% (inactive) | -2.93% (inactive) | 94.6% (inactive) | 88.9% (inactive) | 1% (inactive) | -0.46% (inactive) |
| COc1ccc(CNC(=O)c2nnn(Cc3ccc(OC)cc3)c2N)cc1 | 89.5 | 101% (inactive) | 89.5% (inactive) | 77.5% (inactive) | 86.5% (inactive) | -1.82% (inactive) | 88.3 | 86.5 | -2.69% (inactive) | 3.17% (inactive) | -3.35% (inactive) | -1.51% (inactive) | -3.08% (inactive) | 91% (inactive) | 85.4% (inactive) | 1.69% (inactive) | 2.66% (inactive) |
